High-throughput results from PubChem.
CRFR2-BP antag – antagonists of CRF-binding protein/CRF-R2 receptor complex. HEK293 CRF-R2/CRF-BP, CRF-induced calcium fluorescence. hit rate 0.59% among 350,000. inhibition, % at 11.8 µM;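 active = inhibition of the ligand-induced calcium signal above about 50% at the single tested concentration, limit read from the data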
MPTP inh – permeability transition pore inhibition; isolated mouse mitochondria, Ca2+ swelling absorbance, 30 min; inhibition, % at 10 µM; hit rate 1.4% among 360,000;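 active = inhibition of 50% or more, scaled per plate between neutral and stimulator controls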;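 note: 0% = DMSO wells given calcium and 100% = 1 mM EGTA wells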
TMEM16A inh – mouse TMEM16A channel inhibition, primary screen. normalized B-score (activity score, 25-100; higher = stronger inhibition) at 10 µM. HEK293 TMEM16A/YFP iodide influx fluorescence, ionomycin. hit rate 1.2% among 310,000;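 active = ratio plate-corrected score three or more library SD toward inhibition, starting fluorescence score within five deviations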;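 note: score derived from kinetic fluorescence span divided by baseline fluorescence per well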
Target sequence (Q8BHY3 whole entry, looked up): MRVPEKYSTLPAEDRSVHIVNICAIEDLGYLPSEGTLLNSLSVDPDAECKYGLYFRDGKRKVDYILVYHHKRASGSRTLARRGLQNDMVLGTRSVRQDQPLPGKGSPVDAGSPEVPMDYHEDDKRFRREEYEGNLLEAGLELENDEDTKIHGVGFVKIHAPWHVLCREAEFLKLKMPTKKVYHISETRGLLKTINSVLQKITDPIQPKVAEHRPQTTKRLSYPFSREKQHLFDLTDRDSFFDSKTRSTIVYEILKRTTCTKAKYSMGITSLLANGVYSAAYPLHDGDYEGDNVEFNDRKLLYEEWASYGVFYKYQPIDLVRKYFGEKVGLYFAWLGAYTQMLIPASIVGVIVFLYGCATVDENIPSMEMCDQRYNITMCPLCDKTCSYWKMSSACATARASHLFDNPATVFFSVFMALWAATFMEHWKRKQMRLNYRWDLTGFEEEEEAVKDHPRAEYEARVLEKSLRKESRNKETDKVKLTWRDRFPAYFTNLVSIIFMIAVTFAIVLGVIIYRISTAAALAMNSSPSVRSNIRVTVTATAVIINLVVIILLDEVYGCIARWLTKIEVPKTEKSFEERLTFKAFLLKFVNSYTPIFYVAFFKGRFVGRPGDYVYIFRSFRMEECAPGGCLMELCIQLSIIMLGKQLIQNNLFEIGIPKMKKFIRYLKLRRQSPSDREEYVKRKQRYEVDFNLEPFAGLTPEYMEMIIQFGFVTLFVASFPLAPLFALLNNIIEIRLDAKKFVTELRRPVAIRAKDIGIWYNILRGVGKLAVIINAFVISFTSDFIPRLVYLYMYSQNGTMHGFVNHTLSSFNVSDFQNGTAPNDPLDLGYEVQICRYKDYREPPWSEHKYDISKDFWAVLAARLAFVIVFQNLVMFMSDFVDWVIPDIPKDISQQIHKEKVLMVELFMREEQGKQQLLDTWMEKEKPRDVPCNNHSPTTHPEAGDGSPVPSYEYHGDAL
GRIN3A LBD mod – modulators (binders) of human NR3A ligand-binding domain; NR3A LBD differential scanning fluorimetry, Tm shift; 0% = protein alone, 100% = glycine-bound protein; Tm shift relative to glycine control, % at 25 µM; hit rate 2.5% among 340,000; AID 1259313;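 active = melting temperature shift of at least 10% of the positive control shift, at one fixed dose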
CRFBP-R2 agonist – CRF-BP/CRF-R2 complex agonism | HEK293 CRF-R2/CRF-BP, calcium dye fluorescence (FLIPR); percent of saturating CRF peptide response | AID 588473 | hit rate 0.46% among 350,000 | activation, % at 13.2 µM;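 active = activation of at least 50%, plus an integration ratio under a set limit after plate pattern correction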;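 note: plate controls were neutral control wells without compound for no effect and CRF at EC100 for full effect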
TMEM16A act – activates or potentiates the mouse TMEM16A chloride channel. Q8BHY3. HEK293 TMEM16A/YFP-H148Q/I152L, iodide quench fluorescence; hits give low values. B-score at 10 µM. hit rate 0.3% among 340,000;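 active = fluorescence-ratio B-score plate-corrected deviation score at least 3 library SD below zero, with starting fluorescence score within 5 deviations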;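 note: channel opened by trigger with iodide after compound preincubation; score built on the fluorescence ratio of max minus min over baseline; more negative score means more quench and so TMEM16A activation or potentiation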
* = called active by the depositor; i = inactive; . = no result given. Compounds with a hit are over-represented: about 5.1% of the library has one in this group of screens.

SMILES	CRFR2-BP antag	MPTP inh	TMEM16A inh	GRIN3A LBD mod	CRFBP-R2 agonist	TMEM16A act
O=C(c1cc2c(c(-c3cccc(-c4ccc(F)cc4)c3)n1)[C@H](CCO)N(C(=O)c1ccc3c(c1)OCO3)C2)N1CCOCC1	.	1.5	.	.	.	.
CC1CCCN(C(=O)COC(=O)CNC(=O)c2sc3ccccc3c2Cl)C1 (stereo not drawn)	1.3	0.2	.	1.2	-4.1	i
NNc1nc2ccccc2c(=O)n1Cc1ccccc1	0.9	0.5	i	-0.8	0.1	i
CCOC(=O)c1cnc(SC)nc1Sc1ccccc1Cl	1.0	3.0	i	19.8*	6.2	i
Cn1cnc(S(=O)(=O)Nc2ccc(OC(F)F)cc2)c1	-8.9	1.6	i	-0.8	-2.3	i
O=C(COc1ccc(Cl)cc1)Nc1ccc(NC(=O)c2ccco2)cc1	-19.4	1.6	i	17.5*	1.5	i
Cc1cccc(NC(=O)c2nc[nH]c2C(=O)Nc2ccccc2F)c1	6.2	-0.7	.	.	-0.6	.
CCCNC(=O)c1oc2ccc3c(c2c1C)C(=O)CC(C)(C)O3	17.8	0.7	i	633.1*	-4.6	i
Cc1cc(Br)cc(Cl)c1OCC(=O)N1CCN(C(=O)c2ccco2)CC1	7.9	0.0	.	-1.6	-2.2	i
Cc1ccc(NC(=O)COC(=O)CCc2c[nH]c3ccccc23)c(C)c1	54.5*	-0.9	.	-7.2	-2.4	i
O=C1CC(SC2=NCCS2)C(=O)N1c1ccc(Cl)cc1 (stereo not drawn)	15.5	-0.9	i	23.7*	-2.3	i
O=C(CSc1ncn[nH]1)NNC(=O)c1ccccc1	-8.2	-1.9	i	-0.9	0.4	i
COc1ccc(-c2ccc([C@H]3[C@H]4C=CC[C@@H](C)[C@@H]4C(=O)N3Cc3ccccc3)c(F)c2)cc1	-12.3	-0.5	i	15.7*	9.8	i
Cc1nn(-c2ccccc2)c(/N=C/c2ccccc2O)c1-c1ccccc1	-4.1	6.0	i	14.4*	5.5	i
COc1ccc(-c2cc3ccc(OC)cc3cn2)cc1	5.6	-0.8	.	40.9*	-0.9	i
C=C(C)Cn1c(=O)c2c(nc3n2CC(C)CN3Cc2ccccc2)n(C)c1=O (stereo not drawn)	87.5*	-0.3	i	0.1	-2.1	i
COc1cccc(N2CCN(C(=O)CCNS(=O)(=O)c3ccc(F)c(F)c3)CC2)c1	-3.0	-0.7	.	-2.5	-0.1	i
COc1ccc(/C(N)=N/OC(=O)c2ccc(Br)o2)cc1	-3.8	-0.8	i	13.8*	-0.1	i
COc1ccc(-c2cc(-c3n[nH]c(=S)n3-c3cccc4ccccc34)[nH]n2)cc1	-75.0	-0.6	i	-18.0	-0.5	i
CCc1nc2ccccc2c(C(=O)OCc2nc3ccccc3c(=O)[nH]2)c1C	-6.5	0.1	.	-3.9	1.6	i
CC(C)c1ccc(NC(=O)C2Cc3c(-c4cccc(F)c4)ccnc3O2)cc1 (stereo not drawn)	.	0.6	.	.	.	.
COc1cccc(-c2cc(N)nn2C(=O)Nc2ccc(Cl)cc2)c1	4.3	1.5	i	26.7*	0.5	i
CCOC(=O)c1ccc(NC(=O)c2ccccc2)cc1	-8.9	-0.1	i	-2.7	-1.2	i
NCC[C@H](O)C(=O)N[C@@H]1C[C@H](N)[C@@H](O[C@H]2O[C@H](CN)[C@@H](O)[C@H](O)[C@H]2O)[C@H](O)[C@H]1O[C@H]1O[C@H](CO)[C@@H](O)[C@H](N)[C@H]1O	64.3*	1.4	.	-0.5	-1.2	i
Cc1cccc(NS(=O)(=O)c2ccc3c(c2)Cc2cc(S(=O)(=O)Nc4cccc(C)c4C)ccc2-3)c1C	2.6	3.3	i	13.1*	-1.4	i
CC1C(=O)N(Cc2cn(CCC3OCCCO3)nn2)CCS(=O)(=O)N1Cc1ccc(-c2ccc(Cl)cc2)cc1 (stereo not drawn)	52.5*	-2.0	.	.	0.5	.
